# The list is not random: actives were taken first. Their share in the collection is about 12%.
# Pf growth 96h: inhibits malaria parasite growth, 96 h; P. falciparum luciferase reporter growth, 96 h; Potency, µM (top dose mostly 28.7 µM), for inactives: at the top dose activity change, negative = inhibition, hits mostly inhibitors; 320,000 compounds, 6.9% hits; AID 504834; also: % is scaled to controls: 0 for no effect and ±100 for the full control effect
#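 P. falciparum expressing integrated firefly luciferase, in erythrocytes at 2% hematocrit, 0.05% parasitemia, incubated with compounds 96 h at 37 C, 5% CO2. Growth inhibition read as loss of luminescence; two-generation exposure targets delayed-death apicoplast inhibitors.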
# Sm TGR inh: blocks Schistosoma mansoni thioredoxin glutathione reductase | AID 485364 | Potency, µM (series often up to 114 µM), for inactives: at the top dose activity change, negative = inhibition, hits mostly inhibitors | 360,000 compounds, 3% hits | purified TGR, DTNB reduction, TNB absorbance 405 nm; also: % is scaled to controls: 0 for no effect and ±100 for the full control effect; nearly all actives have a fitted effect of over 60% in size
#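 First, TGR (20 nM dispensed) and NADPH were mixed with compound. Second, a 15 min room-temperature incubation followed. Third, further NADPH and then DTNB were added to start the reaction. Finally, TNB absorbance was monitored kinetically.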
# Pf growth 48h: inhibits P. falciparum growth in the first generation, 48 h; P. falciparum luciferase growth in erythrocytes, 48 h; Potency, µM (titrated, usually from 28.7 µM), for the others: at the top dose activity change, negative = inhibition, usual class: inhibitors; 310,000 compounds, 5.9% hits; AID 504832; also: % is scaled to controls: 0 for no effect and ±100 for the full control effect
#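 Growth was read as firefly luciferase luminescence after a 48 h, 37 C, 5% CO2 exposure of compounds to reporter-bearing P. falciparum cultures (0.1% parasitemia, 2% hematocrit final) in Albumax-supplemented RPMI 1640.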
# SARS PLpro yeast: SARS-CoV PLP inhibition in yeast. S. cerevisiae expressing SARS-CoV PLpro, growth rescue. Potency, µM (top dose mostly 32.9 µM), without a hit: at the highest dose activity, positive = growth rescue, most hits filed as activators. 330,000 compounds, 0.19% hits. AID 485353; calls by dose curve; also: 0% is about no effect; nearly all actives have a fitted effect of over 55% in size
# Active calls of the source: *; u = inconclusive; x = no result shown. Unless noted, calls follow the shape of the dose curve; as a rule, active = well fitted curve in the direction sought with a large enough effect; inconclusive = small, poorly fitted or top-dose-only effect, or another doubt; inactive = no such curve, though single readings can be large; an effect the other way counts as inactive or inconclusive. Potency is read from the fitted curve at half-maximal effect.
SMILES,Pf growth 96h,Sm TGR inh,Pf growth 48h,SARS PLpro yeast
Cc1ccccc1COC(=O)CCC1=NS(=O)(=O)c2ccccc2N1,11.7µM*,-4.9%,-7.8%,x
CC1C/C(=C/c2cccs2)C(=O)/C(=C/c2cccs2)C1 (stereo unspecified),41.5%,-15.2%,-0.9%,3.2%
FC(F)(F)c1cccc(NC(=S)NNC(=S)Nc2cccc(C(F)(F)F)c2)c1,u,13.7%,u,-6.7%
CCCCN(C)c1nc(-c2ccco2)c2c(c1C#N)CC(C)(C)OC2,2.94µM*,2.82µM*,x,-6.1%
CCCCc1nc(N2CCN(C(=O)c3ccco3)CC2)c(C#N)c2c1CCCC2,u,-4.6%,9.28µM*,-7.6%
CCOc1ccc(N(CC(=O)NC2CCC(C)CC2)S(=O)(=O)c2c(C)noc2C)cc1 (stereo unspecified),u,1.1%,u,u
CC1(C)Oc2ccc3ccc(=O)oc3c2/C(=C/Nc2ccc(O)cc2)C1=O,-13.8%,24.3%,u,0.1%
CCOc1ccccc1N1CCN(c2nc3ccccc3nc2C(C#N)C(=O)OC)CC1 (stereo unspecified),u,0.5%,u,-2.1%
Nc1nc2ccccc2n1CCOc1ccc(F)cc1,14.7µM*,0.0%,8.28µM*,-5.3%
O=C(CNC(=O)c1ccccc1)OCCCOC(=O)CNC(=O)c1ccccc1,-21.9%,u,-0.1%,-0.5%
Cn1ccnc1CN1CCCCC1C(=O)Nc1ccc(Oc2cccnc2)cc1 (stereo unspecified),13.1µM*,1.1%,u,2.1%
CCCc1cc(=O)oc2c3c(cc(OCC(=O)NCC4CCC(C(=O)O)CC4)c12)OC(C)(C)CC3 (stereo unspecified),1.31µM*,-9.5%,u,6.7%
CC1=C(C#N)C(c2cccnc2)C2=C(N1)c1ccccc1C2=O (stereo unspecified),0.8%,-14.2%,0.0%,-0.3%
CN(C)c1cccc(C(=O)Nc2nc3ccc(S(=O)(=O)N4CCCC4)cc3s2)c1,x,-0.2%,x,x
CCOc1cc(/C=N/NC(=O)c2cccc([N+](=O)[O-])c2)ccc1OS(=O)(=O)c1ccccc1,u,-19.5%,11.7µM*,-5.2%
CCOC(=O)[C@H]1[C@H]2COc3cc(OC)ccc3[C@@H]2N2C(=O)CN(Cc3ccccc3)C(=O)[C@@]12C,u,-31.1%,u,3.4%
COc1cccc(OC)c1C(=O)NC(=S)Nc1ccc2c(c1)OCCO2,u,x,4.15µM*,-2.3%
COc1ccc(OC)c(COC(=O)c2cccc(S(=O)(=O)N3CCCCC3)c2)c1,x,x,x,-7.7%
O=C(Cn1cnc2ccccc2c1=O)c1c[nH]c2ccccc12,6.57µM*,-0.5%,62.5%,-11.3%
CCC1(c2ccc(F)cc2)NC(=O)N(CC(=O)N2CCN(C(=O)c3ccco3)CC2)C1=O (stereo unspecified),x,x,x,2.5%
COc1cccc(NC(=O)CSc2nnc(-c3cc(C)n(-c4ccccc4)c3C)o2)c1,10.4µM*,-15.8%,171.0%,-3.0%
COc1ccc(S(=O)(=O)CCC(=O)NCCc2ccc(C)cc2)cc1,x,31.6µM*,6.3%,-7.6%
COc1ccc(-c2oc3ncn(CCN4CCOCC4)c(=N)c3c2-c2ccc(OC)cc2)cc1,21.6%,-12.4%,7.38µM*,-7.0%
COc1cc(C2c3c(oc4cc(C)c(C)cc4c3=O)C(=O)N2CCCN2CCOCC2)ccc1O (stereo unspecified),x,35.5µM*,x,x
COc1ccc(N2CCN(C(=O)c3cc(S(=O)(=O)N4CCCCCC4)ccc3OC)CC2)cc1,u,5.4%,11.7µM*,1.7%
SMILES,Pf growth 96h,Sm TGR inh,Pf growth 48h,SARS PLpro yeast
O=C(CSc1nc(=O)n(CCN2CCOCC2)c2c1CCC2)Nc1ccc(OC(F)(F)F)cc1,-31.9%,1.4%,10.4µM*,0.7%
O=C(N/N=C/c1ccncc1)c1ccccc1[N+](=O)[O-],-12.5%,-10.8%,11.4%,1.5%
COc1ccccc1NCC(=O)Nc1cc(S(=O)(=O)N2CCOCC2)ccc1N1CCOCC1,u,11.3%,u,-0.4%
COC(=O)c1sc(NC(=S)NC(=O)c2ccc(F)cc2)nc1C,u,0.7%,37.6%,0.0%
COc1ccc(-c2csc(NC3CCCCC3)n2)c(OC)c1,u,0.1%,9.28µM*,-1.6%
CC(NC(=O)CN(c1cccc(C(F)(F)F)c1)S(C)(=O)=O)c1ccccc1 (stereo unspecified),1.17µM*,-4.1%,u,x
Cc1ccccc1-n1c(SCC(=O)N2CCOCC2)nc(O)c(Cc2ccccc2)c1=O,-2.6%,0.7%,50.6%,-0.7%
CCN(CC)C(=O)Cn1cc(S(=O)(=O)CC(=O)Nc2ccc(F)cc2F)c2ccccc21,-14.9%,-1.6%,22.4%,6.7%
O=[N+]([O-])c1cccc(/C=N/Nc2cc(N3CCOCC3)ncn2)c1,u,-20.2%,x,0.0%

# Screening data (PubChem)
